± gives the standard deviation.
Experiments:
[1] = system: MILI (PIWIL2) piRISC loaded with L1MC piRNA (26 nt); assay: pre-steady-state target cleavage rate (min^-1); guide: L1MC piRNA 5'p-UAACUAAAUACUAUGCAAGCUGUAGG; higher = faster piRNA-guided slicing of the target
In short: (§1)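 A transcribed, DNA-blocked target RNA library (0.1 nM) and 1 nM active affinity-purified piRISC bearing one synthetic guide were incubated in HEPES–potassium acetate buffer at 33 °C for 0–8 or 0–960 min, either with or without 500 nM GTSF1 partner protein. Uncleaved targets were sequenced, normalised to depth and to weakly complementary targets, and pooled over three trials, with k3 capped at 0.0001 min^-1. The pre-steady-state cleavage rate was derived with a burst-and-steady-state fit.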

[2] = system: EfPiwi piRISC loaded with L1MC piRNA (26 nt); assay: pre-steady-state target cleavage rate (min^-1); auxiliary factor: 500 nM Ephydatia muelleri Gtsf1; guide: L1MC piRNA 5'p-UAACUAAAUACUAUGCAAGCUGUAGG; MIWI and MILI are mouse PIWI proteins and EfPiwi is from a freshwater sponge; tags in brackets are library labels; higher = faster piRNA-guided slicing of the target
In short: as §1

[3] = auxiliary factor: 500 nM mouse GTSF1
[4] = auxiliary factor: none (no GTSF1)

Row | Sequence | pre-steady-state target cleavage rate [1, 3] | pre-steady-state target cleavage rate [2] | pre-steady-state target cleavage rate [1, 4]
1 | UCCUGCUAGAGCUUGCAUAGUAUUUUCAAA | 0.0124 ± 0.0058 | 0.00315 ± 0.0025 | –
2 | UCCUGGUUGAGCUUGCAUAGUAUUUUCAAA | 0.0103 ± 0.006 | 0.00218 ± 0.0021 | –
3 | UCCUCGAACAGCUUGCAUAGUAUUUAGAAA | 0.137 ± 0.019 | 0.00534 ± 0.0018 | –
4 | UCCUGGUACAGCUUGCAUAGUAUUUACAUA | 0.0411 ± 0.014 | 0.0038 ± 0.0029 | –
5 | UCCUGGAUGUGCUUCCAUAGUAUUUAGUUA | 0.0271 ± 0.0077 | 0.00277 ± 0.0019 | –
6 | UCCUCCUACAGGUUGCAUAGUAUUUAGAUA | 0.123 ± 0.017 | 0.00362 ± 0.00095 | –
7 | UCCUGGUACUCCUUGCAUAGUAUUUAGAAA | 0.0265 ± 0.01 | 0.00304 ± 0.0022 | –
8 | UCCUGGAUGUCGAACGAUAGUGAUUUAGUUA | – | < 0.0001 | < 0.0001
9 | UCCUGGAACAGCUUGCAUAGUUUUUUGUUA | 0.0493 ± 0.014 | 0.00325 ± 0.0013 | –
10 | UCCUGGAACUGCUUGCAUACUAUUUAGUUA | 0.076 ± 0.01 | 0.0046 ± 0.0019 | –
11 | UCCUGGAACAGCUUGCAUAGUAUUUAGUA | 0.191 ± 0.02 | 0.00384 ± 0.0024 | –
12 | UCCUCCUACACCUUGCAUAGUAUUUACAAA | 0.127 ± 0.032 | 0.00304 ± 0.0025 | –
13 | UCCUCCUACAGCUUGCAUAGAAUUUACAAA | 0.0431 ± 0.015 | 0.00295 ± 0.0029 | –
14 | UCCUGGAUCAGCUUGCAUAGUUAAUAGUUA | 0.017 ± 0.0066 | 0.00344 ± 0.003 | –
15 | UCCUGCUACAGCUUGCAUAGUAAAAAGUAA | 0.0283 ± 0.0099 | 0.00322 ± 0.0027 | –
16 | UCCUGGUACAGCUUGCAUAGAAUUAAGUUA | 0.0989 ± 0.03 | 0.00454 ± 0.0027 | –
17 | UCCUGCUACAGCUUGCAUACUAAUUAGUUA | 0.0334 ± 0.0091 | 0.00252 ± 0.0014 | –
18 | UCCUGCUACAGCUUGCAUAGUAUUUACUAA | 0.112 ± 0.024 | 0.0025 ± 0.0024 | –
19 | UCCUGGUACUGCUUGCAUAGUAUUUAGAAA | 0.0143 ± 0.0067 | 0.00409 ± 0.0019 | –
20 | UCCUGGAUGAGCUUGCAUAGAAUUUAGUAA | 0.0264 ± 0.011 | 0.00272 ± 0.0027 | –
21 | UCCUGGAUCAGCUUGCAUAGUAUUAAGAAA | 0.0751 ± 0.02 | 0.00459 ± 0.0022 | –
22 | UCCUGGUACAGCUUGCAAAGUAUUUUGUUA | 0.0563 ± 0.014 | 0.00296 ± 0.0029 | –

Row | Sequence | pre-steady-state target cleavage rate [1, 3] | pre-steady-state target cleavage rate [2] | pre-steady-state target cleavage rate [1, 4]
23 | UCCUGGAUGAGCUUCCAUAGUAUUUAGUUA | 0.0222 ± 0.011 | 0.00346 ± 0.0018 | –
24 | UCCUGGAUGUGCUUGCAUAGUAUUUAGAAA | 0.0532 ± 0.013 | 0.00293 ± 0.0018 | –
25 | UCCUCCUAGUGCUUGCAUAGUAUUUAGUAA | 0.114 ± 0.019 | 0.00468 ± 0.002 | –
26 | UCCUGGAUGAGCUUGCAUAGUAUUUAGUCA | 0.172 ± 0.015 | 0.00793 ± 0.0032 | –
27 | UCCUGGUUCAGCUUGCAUAGUAUUUAGAAA | 0.114 ± 0.022 | 0.00471 ± 0.003 | –
28 | UCCUCCUACAGCUUGCAUAGUAUUAUCUAA | 0.187 ± 0.045 | 0.00413 ± 0.0033 | –
29 | UCCUGGUACAGGUUGCAUAGAAUUUAGUUA | 0.0804 ± 0.021 | 0.00277 ± 0.0022 | –
30 | UCCUGGAUGAGCUUGCAUAGUAGUUAGUUA | 0.158 ± 0.026 | 0.00781 ± 0.0027 | –
31 | UCCUGCUACAGCUUGCAUAGUAUUUUCAUA | 0.151 ± 0.044 | 0.00529 ± 0.0027 | –
32 | UCCUGCAACAGCUUGCAUAGUAUUUAGAUA | 0.125 ± 0.024 | 0.00372 ± 0.002 | –
33 | UCCUGGAACAGCUUGCAUAGGUAUUUAGUUA | – | 0.00262 ± 0.0026 | 0.00517 ± 0.0026
34 | UCCUCCUACAGCUUGCAUAGUAAAUAGUAA | 0.119 ± 0.025 | 0.00375 ± 0.0025 | –
35 | UCCUGGUACAGCUUGCAAAGUAUUUUCAAA | 0.0283 ± 0.012 | 0.00424 ± 0.0036 | –
36 | UCCUCCUACAGCUUGCAUAGUAAAAAGUUA | 0.0965 ± 0.016 | 0.00301 ± 0.0021 | –
37 | UCCUGGAUCAGCUUGCUUAGUAUUUAGAAA | 0.0821 ± 0.019 | 0.00269 ± 0.0022 | –
38 | UCCUGGAUGAGCUUGCCAUAGUAUUUAGUUA | 0.0808 ± 0.016 | 0.0035 ± 0.0026 | –
39 | UCCUGGAUCACCUUGCAUAGUAUUUAGUAA | 0.247 ± 0.038 | 0.00344 ± 0.0031 | –
40 | UCCUGCUACAGCAUGCAUAGUAUUUAGAAA | 0.188 ± 0.041 | 0.00416 ± 0.0014 | –
41 | UCCUGGUACAGCUUGCUUAGUAUUAAGUUA | 0.163 ± 0.041 | 0.00311 ± 0.0027 | –
42 | UCCUCCUACAGCUUGCAUAGUAUAUAGUAA | 0.147 ± 0.023 | 0.00441 ± 0.002 | –
43 | UCCUGGAUGUGCUUGCAUAGUAAUUAGAUA | 0.00915 ± 0.0044 | 0.00395 ± 0.0024 | –
44 | UCCUGGAACAGCUAGCAUAGUAUUUAGAAA | 0.219 ± 0.034 | 0.00262 ± 0.0023 | –

Row | Sequence | pre-steady-state target cleavage rate [1, 3] | pre-steady-state target cleavage rate [2] | pre-steady-state target cleavage rate [1, 4]
45 | UCCUGGAUCAGCUUGCAUAGUAUUUUCAAA | 0.0677 ± 0.013 | 0.00307 ± 0.0027 | –
46 | UCCUGGUACAGCUUGCAUUGUAUUUAGAUA | 0.0565 ± 0.016 | 0.00292 ± 0.0018 | –
47 | UCCUCCUUCAGCUUGCAUAGUAUUUUCAAA | 0.115 ± 0.022 | 0.00259 ± 0.0024 | –
48 | UCCUGGAUCAGCUUGGAUAGUAUUUUGUUA | 0.117 ± 0.021 | 0.00346 ± 0.0027 | –
49 | UCCUCCUACAGCUUGCAUAGUUUUUAGUAA | 0.0743 ± 0.015 | 0.005 ± 0.0022 | –
50 | UCCUGGAACUGCUUGCAUAGUAUUUAGAUA | 0.123 ± 0.023 | 0.00297 ± 0.002 | –
51 | UCCUCCUACAGCUUGCAUAGUAAUUACAAA | 0.18 ± 0.039 | 0.00353 ± 0.0025 | –
52 | UCCUGGAUCUGCUUCCAUAGUAUUUAGUUA | 0.0239 ± 0.0067 | 0.00326 ± 0.0022 | –
53 | UCCUGGAUCAGCUUGCAUAGUAUAAAGUAA | 0.11 ± 0.024 | 0.00455 ± 0.0038 | –
54 | UCCUCGUACAGCUUGCAUAGUAUUUAGAUA | 0.177 ± 0.025 | 0.00437 ± 0.0019 | –
55 | UCCUCCUUGAGCUUGCAUAGUAUUUACAAA | 0.0856 ± 0.023 | 0.00316 ± 0.0022 | –
56 | UCCUGGAUGAGCUUGCAUAGUAUUUCGUUA | 0.0995 ± 0.028 | 0.00352 ± 0.0019 | –
57 | UCCUCCUACUGCUUCCAUAGUAUUUAGUUA | 0.0403 ± 0.0098 | 0.0043 ± 0.0018 | –
58 | UCCUCCUACAGCUUGCAUAGUUUUUACAAA | 0.0506 ± 0.013 | 0.00552 ± 0.0037 | –
59 | UCCUGCUACAGCUUGCAUUGUAUUAAGUUA | 0.215 ± 0.03 | 0.00572 ± 0.0028 | –
60 | UCCUCCUACAGCUUGCAUAGUAAUUAGUAA | 0.141 ± 0.021 | 0.0063 ± 0.0029 | –
61 | UCCUGCUACAGCUUGCAUAGAAAUUAGUUA | 0.059 ± 0.015 | 0.0026 ± 0.0021 | –
62 | UCCUGGAUGAGCUAGCAUAGUAUUUUGUUA | 0.159 ± 0.036 | 0.00327 ± 0.003 | –
63 | UCCUGCUUGAGCUUGCAUAGUAUUUAGAAA | 0.148 ± 0.027 | 0.00479 ± 0.0016 | –
64 | UCCUGCUACAGCUUGCAUACUAUUUUGUUA | 0.0252 ± 0.0096 | 0.00432 ± 0.0019 | –

From the supplement of paper PMC10338343
